TEAD-YAP block – TEAD-YAP interaction inhibition; HEK-TIYL cells, TEAD-Gal4/YAP UAS-luciferase luminescence; inhibition, % at 9.12 µM; hit rate 1.4% among 640,000; in the data active = inhibition above about 32%;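 also: 0% = median of test compound wells and 100% = reference inhibitor wells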
MITF primary – inhibitors of human MITF; inhibition, % at 2.6 µM; hit rate 0.91% among 650,000; AlphaScreen MITF homodimerization, bead proximity signal; O75030; AID 1259374; in the data active = inhibition above about 50%;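 also: 0% = vehicle wells with protein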
GPR151 activ – activates the human receptor GPR151; Q8TDV0; PathHunter beta-arrestin GPR151 cells, luminescence; activation, % at 11.2 µM; hit rate 1% among 650,000; in the data active = activation above about 4.9%;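 also: 0% = median of compound wells and 100% = cells with positive control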
FBW7 act – human FBW7 E3 ligase activation, primary screen | Q969H0 | AlphaScreen FBW7–phospho-cyclin E peptide binding, activator screen | normalized activity (activation), % at 26.1 µM | hit rate 0.13% among 650,000; in the data active = normalized activity above about 1.9%;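 also: purified mutant Fbw7 with reduced substrate affinity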
Target sequence (Q969H0 whole entry, looked up): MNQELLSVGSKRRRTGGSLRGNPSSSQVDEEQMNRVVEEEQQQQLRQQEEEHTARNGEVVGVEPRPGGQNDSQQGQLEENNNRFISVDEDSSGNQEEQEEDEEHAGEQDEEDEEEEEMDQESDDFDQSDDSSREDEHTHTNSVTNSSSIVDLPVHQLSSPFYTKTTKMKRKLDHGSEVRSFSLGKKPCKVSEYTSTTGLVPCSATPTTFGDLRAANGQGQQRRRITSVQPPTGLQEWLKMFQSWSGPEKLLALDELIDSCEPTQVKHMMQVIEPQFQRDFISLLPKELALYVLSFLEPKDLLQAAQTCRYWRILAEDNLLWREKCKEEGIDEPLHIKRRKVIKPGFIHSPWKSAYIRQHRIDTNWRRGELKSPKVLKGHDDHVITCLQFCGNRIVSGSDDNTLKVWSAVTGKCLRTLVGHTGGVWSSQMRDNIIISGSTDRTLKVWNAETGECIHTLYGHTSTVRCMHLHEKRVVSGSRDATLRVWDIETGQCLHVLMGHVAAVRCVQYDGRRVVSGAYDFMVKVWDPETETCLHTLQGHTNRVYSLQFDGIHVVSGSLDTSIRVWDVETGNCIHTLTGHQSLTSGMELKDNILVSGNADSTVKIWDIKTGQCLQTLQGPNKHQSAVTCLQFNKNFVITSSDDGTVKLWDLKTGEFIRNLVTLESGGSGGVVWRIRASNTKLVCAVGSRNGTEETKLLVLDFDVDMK
Starred values were filed as active, the others as inactive. This is a sample that favours compounds with a hit; in the whole collection about 3.5% have one here.

SMILES	TEAD-YAP block	MITF primary	GPR151 activ	FBW7 act
O=S(=O)(c1ccccc1)N1CCC(N2CCCCCC2)CC1	1	28	2	0
COc1ccc(Nc2nc(N3CCCCC3)nc3[nH]ncc23)cc1	40*	7	1	1
Cc1ccc(C(=O)Nc2ccc3c(c2)OCCO3)c(C)c1	89*	2	-5	0
COC(CNC(=O)c1cnn2c(C)c(Cc3c(C)cc(C)cc3C)c(C)nc12)OC	50*	2	2	0
O=C(O)c1ccc(N/N=C/C2=C(N3CCOCC3)C(=C\c3ccccc3)/CC2)cc1	-21	62*	0	0
COc1ccc(C2=NN(C(=O)c3cc(OC)c(OC)c(OC)c3)C(c3ccc(F)cc3)C2)cc1OC (stereo not given)	50*	-7	1	0
COc1ccc(C(=O)N2CCN(c3cccc(C)c3C)CC2)cc1	1	6	1	0
CC(C)(C)NC(=O)Cn1c(SCC(N)=O)nc2ccccc21	-51	19	-3	2.0*
COc1cc(-c2nc(N3CCN(c4cccc(Cl)c4)CC3)c3ccccc3n2)cc(OC)c1OC	2	-1	0	0
CC(C)c1cc(C(=O)NCc2ccco2)nn1-c1nc2ccccc2s1	78*	-2	1	0
Cc1ccc(-c2cccc3cnc(Nc4ccc(-n5cnc(C)n5)cc4)nc23)cn1	61*	13	-2	1
Cc1ccc(S(=O)(=O)Nc2ccc(Cl)c3cccnc23)cc1	58*	-11	-1	0
Cc1cc(Nc2ccc3c(c2)OCO3)nc(N2CCN(Cc3ccc4c(c3)OCO4)CC2)n1	8	26	-1	0
Cc1ccc(NC(=O)CSc2nnc3n2CCN3c2ccc(F)cc2)cc1	-3	7	-2	0
Cc1ccc(CN2CCNC(=O)C2CC(=O)NCc2cnn(C)c2)cc1 (stereo not given)	1	-4	0	0
O=C(OCc1ccc([N+](=O)[O-])cc1)c1cc(=O)[nH]c2ccccc12	6	-2	0	0
CN1CCC(NCc2ccccc2Br)CC1	-6	-9	0	1
COc1cccc(N(C)C(=O)Nc2ccc(C)c([N+](=O)[O-])c2)c1	2	11	2	0
COc1ccc(C(=O)Nn2c(SCc3ccc(Cl)cc3)nc3ccccc3c2=O)cc1	30	-2	0	0
COc1ccc(C(=O)N/N=C(\C)CC(=O)Nc2ccccc2Br)cc1OC	41*	-12	-2	0
CN(c1ccccc1)S(=O)(=O)c1ccc2c(c1)oc(=O)n2C	56*	10	-1	1
CCOC(=O)N1CCc2c(sc(NC(=O)C(C)(C)C)c2C(N)=O)C1	1	-1	1	0
N#Cc1ccc(Cl)cc1NC(=O)COC(=O)CCC(=O)c1ccc(Cl)cc1	24	-3	0	0
CN(C1CC1)S(=O)(=O)c1ccc(C(=O)Nc2ncnc3c2CCC3)cc1	-3	-11	-1	0
COc1cc(NC(=O)c2cccc(N3CCCC3CO)n2)cc(OC)c1OC (stereo not given)	35*	-1	0	0
SMILES	TEAD-YAP block	MITF primary	GPR151 activ	FBW7 act
COc1cc(OC)c(S(=O)(=O)Nc2ccc3c(c2)OCCO3)cc1NC(C)=O	35*	3	0	0
Cc1ccc2nc(SCC(=O)Nc3ncc(C)s3)c(C#N)cc2c1	-73	7	0	3.8*
CC(C)(C)C1CCc2c(sc3nc(CCC(=O)N4CCN(c5ccccn5)CC4)[nH]c(=O)c23)C1 (stereo not given)	78*	-3	2	0
O=C(CN1C(=O)NC(Cc2c[nH]c3ccccc23)C1=O)Nc1ccc2ccccc2c1 (stereo not given)	6	11	1	0
CC(C)[C@@H](CO)Nc1ccc2ncc(-c3ccc(CO)cc3)n2n1	43*	8	1	0
Cc1ccc(C(=O)O)cc1-c1ccc(/C=C2/SC(=O)NC2=O)o1	-5	8	1	0
O=Nc1onc(-c2ccc([N+](=O)[O-])cc2)c1NO	10	-12	1	0
O=C(O)CSc1nc(-c2ccccc2)cc(C(F)F)n1	1	-3	-1	0
CCC1SC(=Nc2ccccc2C)NC1=O (stereo not given)	4	-9	-2	0
COc1ccc(-c2nc(NCCN3CCOCC3)c3ncn(-c4ccccc4)c3n2)cc1	47*	16	-1	0
Cc1nc2c(C(=O)Nc3ccc(N4CCOCC4)cc3)snc2c(=O)[nH]1	33*	-4	-1	0
COCCCNC(=O)C(=O)Nc1ccc(F)cc1	-53	-5	-2	0
CC(C)c1ccc(C#N)c(SCC(=O)Nc2ccccc2C(=O)O)n1	0	-10	0	3.9*

Screening data (PubChem BioAssay)
